Source: PubChem BioAssay
MITF TRPM1 inh – reduces MITF-dependent TRPM1 promoter luciferase signal; AID 488899; inhibition, % at 12.5 µM; 330,000 tested, 0.83% active; SK-MEL-5 TRPM1 promoter luciferase, 24 h;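 active means mean inhibition across replicates of 60% or more, whatever share of single replicates reaches that level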
LMP1 NFkB inh – Epstein-Barr LMP1 NF-kappaB reporter inhibition | LMP1-induced NF-kappaB luciferase reporter cells, luminescence | inhibition, % at 12.5 µM | 350,000 tested, 0.69% active | AID 504558; in the data active means inhibition above about 41%;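 further: 0% = neutral control wells and 100% = reference inhibitor control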
HIF-2a inh – inhibitors of HIF-2a | 786-0 RCC cells HIF-2a reporter, luciferase luminescence, overnight | 360,000 tested, 0.72% active | inhibition, % at 18.8 µM;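 active means inhibition of the luminescence signal of 40% or more relative to plate controls, in a single-dose primary screen at 18.75 µM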
Peg3 promoter – reduces Peg3 promoter-driven luciferase expression in HeLa; HeLa PEG-Prom luciferase reporter, luminescence, overnight; inhibition, % at 20 µM; 360,000 tested, 1.7% active; AID 588405;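 active means inhibition of at least 50% at 20 µM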
TROY NFkB inh – TROY signaling inhibition | Q293 LMP1-TROYcd NF-kB luciferase reporter, 4 h | inhibition, % at 10 µM | 360,000 tested, 0.98% active | AID 1347056;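 active means compounds whose plate-normalised and pattern-corrected inhibition of the luciferase reporter signal at the single screening dose is 50% or more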
TWEAK Fn14 block – TWEAK-Fn14 signaling inhibition; TWEAK-stimulated Fn14 reporter cells, luciferase luminescence, 8 h; inhibition, % at 10 µM; 360,000 tested, 2% active; AID 1159606; in the data active means inhibition above about 50%
* = called active by the depositor; . = no result shown. Most compounds without a hit are left out; they make up all but 4% or so of the library.

SMILES	MITF TRPM1 inh	LMP1 NFkB inh	HIF-2a inh	Peg3 promoter	TROY NFkB inh	TWEAK Fn14 block
COc1ccc(NC(=O)CSc2cc(C)nc3c(-c4ccccc4)cnn23)cc1	6	-1	-7	22	56*	22
CCOC(=O)c1cccc(N2C(=O)C3C(C2=O)C2C=CC3C23CC3)c1 (stereo not drawn)	9	11	14	14	.	89*
O=C(c1cc2nc(-c3ccco3)cc(C(F)(F)F)n2n1)N1CCN(c2ccccc2)CC1	-8	7	17	12	0	-17
O=C(NC(c1ccc(Cl)cc1)c1cccnc1)C1CCN(CCOc2ccc(Cl)cc2Cl)CC1 (stereo not drawn)	.	.	-5	63*	31	-43
O=C(Nc1ccccc1)C1Cc2c(-c3ccc(Cl)cc3)ccnc2O1 (stereo not drawn)	.	.	4	9	25	14
CC(C)(C)OC(=O)N1CCCC(C(=O)Nc2cccc(C(=O)NCCCCc3ccccc3)c2)C1 (stereo not drawn)	17	5	13	5	45	12
COc1ccc(C(C(=O)NC2CCCC2)N(Cc2ccco2)C(=O)c2snc(C(N)=O)c2N)cc1OC (stereo not drawn)	-11	2	7	-10	11	40
O=S1(=O)N[C@@H](Cc2ccccc2)COc2cc(N3CCN(Cc4ccccc4F)CC3)ccc21	.	.	-3	.	-3	9
Cc1ccc(C)c(N2CCN(C(=O)Nc3ccc4c(c3)N(C)C(=O)CS4)CC2)c1	24	13	6	11	40	52*
COc1ccccc1N1CCN(C2CCCN(C(=O)c3ccnc4ccc(C)cc34)C2)CC1 (stereo not drawn)	9	3	11	15	0	8
Cc1cccnc1C(NC(=O)C1CCN(Cc2ccc(Cl)cc2)CC1)c1ccccc1 (stereo not drawn)	.	.	-3	13	17	-2
Cc1c2cnn(CC(=O)O)c(=O)c2c(C)n1Cc1ccccc1	.	-7	6	-6	-4	13
CCOC(=O)C1CCN(S(=O)(=O)c2cn(C)c(C)n2)CC1	6	-6	-2	14	3	-3
Nc1c(N(CCC2=CCCCC2)C(=O)COc2ccc(F)cc2)c(=O)[nH]c(=O)n1Cc1ccccc1	92*	4	0	97*	8	11
Cc1ccc(S(=O)(=O)Cc2ccc(C(=O)OCc3ccccc3)cc2)cc1	4	1	7	10	-5	-4
O=C(O)c1ccccc1C(=O)Nc1ccccc1	3	-3	1	6	1	3
CC(Sc1nnc(CN2CCCC2)n1Cc1ccccc1)C(=O)Nc1ccc(F)cc1Cl (stereo not drawn)	9	-10	8	11	7	-18
Cc1ccc(-c2csc(NC(=O)c3ccc4c(=O)n5c(nc4c3)CCCCC5)n2)cc1	32	28	-18	30	-26	70*
O=C(O)CCC(=O)NNC(=O)CCCOc1ccc(Cl)cc1Cl	10	-4	2	11	-6	97*
CC1CC(=O)c2c(cc3c(-c4c(O)cc(O)c5c(O)c6c(cc45)OC(C)CC6=O)c(O)cc(O)c3c2O)O1 (stereo not drawn)	79*	27	91*	105*	1	78*
COC(=O)c1c(-c2ccsc2)sc2ccc(-c3cc(OC)c(OC)c(OC)c3)cc12	-4	32	1	16	13	15
COc1ccccc1-c1cc(C(F)(F)F)c(C#N)c(=O)[nH]1	9	-15	7	-1	21	-14
CCOc1cc2c(c3c1C(c1ccccc1)N(S(=O)(=O)c1ccc(C)cc1)C3)C(=O)C=CC2=O (stereo not drawn)	.	.	68*	101*	16	33
COc1ccc(C(=O)N2CCC(C(=O)Nc3ccc4c(c3)OCCO4)CC2)cc1	-1	20	8	-60	48	79*
O=C(Nc1ccc2c(c1)OCCO2)C1CCN(S(=O)(=O)c2ccc(Br)s2)CC1	-10	-5	-40	-30	19	51*
O=C(NC(c1ccccc1)c1ccc2ccccc2n1)C1CCN(CCOc2ccc(Cl)cc2)CC1 (stereo not drawn)	.	.	-19	35	11	92*
COC(=O)c1ccc(NC(=O)Nc2ccc([N+](=O)[O-])cc2)cc1	-13	0	8	15	50*	20
CCCCCc1cc(=O)oc2c(C(CCN3CCCC3)c3ccc(N(C)C)cc3)c(OC)cc(OC)c12 (stereo not drawn)	79*	2	15	97*	11	-6
